Screening data: PubChem, University of Kansas High Throughput Screening Laboratory
The full list was thinned out, with hits kept by preference.
Pf apPOL block: Pf-apPOL DNA polymerase inhibition; 0.25% of 210,000 active; Recombinant Pf-apPOL, molecular beacon fluorescence, 1.5 h; inhibition, % at 10 µM
mHTT CaM bind: mHTT-calmodulin interaction abrogation. AlphaScreen His-mHTT/GST-CaM binding, luminescence. inhibition, % at 15 µM. 3.6% of 190,000 active;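 further: 0% = both proteins with DMSO and 100% = one protein alone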
Target sequence (P42858 whole entry, looked up, stated change not applied): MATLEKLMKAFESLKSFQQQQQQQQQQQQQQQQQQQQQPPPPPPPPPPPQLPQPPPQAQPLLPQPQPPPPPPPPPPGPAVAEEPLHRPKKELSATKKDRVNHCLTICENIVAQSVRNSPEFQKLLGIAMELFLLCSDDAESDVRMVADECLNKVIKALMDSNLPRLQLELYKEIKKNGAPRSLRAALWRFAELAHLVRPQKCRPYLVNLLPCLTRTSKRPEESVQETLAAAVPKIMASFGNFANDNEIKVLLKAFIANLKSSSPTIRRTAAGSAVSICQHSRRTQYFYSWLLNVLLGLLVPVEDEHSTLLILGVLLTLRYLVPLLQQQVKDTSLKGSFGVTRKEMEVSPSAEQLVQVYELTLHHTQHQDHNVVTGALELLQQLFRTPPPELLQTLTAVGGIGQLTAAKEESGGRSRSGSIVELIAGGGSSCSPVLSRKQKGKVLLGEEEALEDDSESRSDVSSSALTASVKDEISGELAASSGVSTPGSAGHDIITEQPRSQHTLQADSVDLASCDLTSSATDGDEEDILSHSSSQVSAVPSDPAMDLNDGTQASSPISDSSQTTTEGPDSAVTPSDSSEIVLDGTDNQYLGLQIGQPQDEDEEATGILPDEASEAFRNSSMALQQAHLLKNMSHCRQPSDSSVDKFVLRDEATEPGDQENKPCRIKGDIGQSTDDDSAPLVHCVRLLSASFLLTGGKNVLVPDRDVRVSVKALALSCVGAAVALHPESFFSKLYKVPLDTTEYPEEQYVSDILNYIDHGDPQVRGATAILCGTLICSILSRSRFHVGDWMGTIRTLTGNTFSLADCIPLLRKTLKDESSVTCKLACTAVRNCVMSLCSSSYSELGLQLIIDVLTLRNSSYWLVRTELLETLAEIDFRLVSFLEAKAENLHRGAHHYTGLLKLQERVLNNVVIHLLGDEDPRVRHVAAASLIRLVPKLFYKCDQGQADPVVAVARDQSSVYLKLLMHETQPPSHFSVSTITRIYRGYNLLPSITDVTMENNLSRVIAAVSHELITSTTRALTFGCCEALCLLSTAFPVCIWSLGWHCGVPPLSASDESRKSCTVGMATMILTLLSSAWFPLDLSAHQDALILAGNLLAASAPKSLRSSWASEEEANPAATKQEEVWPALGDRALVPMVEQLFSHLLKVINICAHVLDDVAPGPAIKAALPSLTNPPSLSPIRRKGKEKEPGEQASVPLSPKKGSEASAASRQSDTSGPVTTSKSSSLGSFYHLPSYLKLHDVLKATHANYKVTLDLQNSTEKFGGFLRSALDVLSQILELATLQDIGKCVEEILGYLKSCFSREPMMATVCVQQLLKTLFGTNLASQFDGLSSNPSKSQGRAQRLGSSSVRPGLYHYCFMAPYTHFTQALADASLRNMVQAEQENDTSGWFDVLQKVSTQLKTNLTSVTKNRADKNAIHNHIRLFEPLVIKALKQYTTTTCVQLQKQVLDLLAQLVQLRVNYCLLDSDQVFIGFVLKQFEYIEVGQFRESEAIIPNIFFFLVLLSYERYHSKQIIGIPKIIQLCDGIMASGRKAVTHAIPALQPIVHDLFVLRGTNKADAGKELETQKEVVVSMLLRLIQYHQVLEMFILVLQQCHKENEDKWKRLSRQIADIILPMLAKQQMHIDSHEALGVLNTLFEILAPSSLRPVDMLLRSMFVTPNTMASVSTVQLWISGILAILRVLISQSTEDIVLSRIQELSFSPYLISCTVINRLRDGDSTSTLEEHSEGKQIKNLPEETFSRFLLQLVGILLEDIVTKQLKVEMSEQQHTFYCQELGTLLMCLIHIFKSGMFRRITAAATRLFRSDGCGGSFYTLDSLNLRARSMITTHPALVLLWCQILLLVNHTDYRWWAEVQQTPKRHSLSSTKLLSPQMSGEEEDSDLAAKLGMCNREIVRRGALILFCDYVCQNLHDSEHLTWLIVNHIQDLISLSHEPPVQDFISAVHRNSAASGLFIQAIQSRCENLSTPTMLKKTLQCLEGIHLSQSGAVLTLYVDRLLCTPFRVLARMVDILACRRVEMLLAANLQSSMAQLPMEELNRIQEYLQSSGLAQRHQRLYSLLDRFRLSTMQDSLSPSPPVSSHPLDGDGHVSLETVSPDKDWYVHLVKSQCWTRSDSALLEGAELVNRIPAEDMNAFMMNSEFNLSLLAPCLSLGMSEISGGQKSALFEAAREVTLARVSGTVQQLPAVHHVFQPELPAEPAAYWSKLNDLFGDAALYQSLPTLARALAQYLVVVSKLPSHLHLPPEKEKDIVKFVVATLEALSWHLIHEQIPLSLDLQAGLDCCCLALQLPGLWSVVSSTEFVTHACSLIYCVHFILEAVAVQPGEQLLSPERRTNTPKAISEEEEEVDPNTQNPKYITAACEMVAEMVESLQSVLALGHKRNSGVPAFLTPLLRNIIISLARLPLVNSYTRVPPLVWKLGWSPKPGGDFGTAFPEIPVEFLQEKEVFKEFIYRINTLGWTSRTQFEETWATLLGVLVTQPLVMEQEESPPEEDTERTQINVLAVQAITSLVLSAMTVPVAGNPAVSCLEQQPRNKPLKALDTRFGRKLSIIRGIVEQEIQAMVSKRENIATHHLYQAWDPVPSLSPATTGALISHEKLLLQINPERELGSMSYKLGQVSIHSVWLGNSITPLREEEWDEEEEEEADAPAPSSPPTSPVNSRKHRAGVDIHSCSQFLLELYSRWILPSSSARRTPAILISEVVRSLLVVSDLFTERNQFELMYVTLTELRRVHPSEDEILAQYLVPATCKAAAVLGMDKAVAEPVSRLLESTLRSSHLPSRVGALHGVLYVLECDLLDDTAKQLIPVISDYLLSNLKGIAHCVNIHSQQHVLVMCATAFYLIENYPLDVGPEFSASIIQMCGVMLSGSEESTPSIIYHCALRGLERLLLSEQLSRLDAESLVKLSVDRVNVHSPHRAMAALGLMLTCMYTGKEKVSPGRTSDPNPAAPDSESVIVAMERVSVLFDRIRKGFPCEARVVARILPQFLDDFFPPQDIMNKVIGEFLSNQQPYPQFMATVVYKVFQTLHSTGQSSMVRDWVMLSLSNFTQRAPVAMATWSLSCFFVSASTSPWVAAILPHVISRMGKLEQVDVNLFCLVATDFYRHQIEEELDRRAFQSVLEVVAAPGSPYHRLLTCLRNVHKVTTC
Numbers without * were called inactive; i = inactive; . = not tested or not shown; ! = a repeat was not active. No stated cut-off is given here; in the data, active means inhibition above about 50%; inactive means the rest.

SMILES | Pf apPOL block | mHTT CaM bind
COc1ccc(-c2nnc(N3CCC(C(=O)NC4CCCCCC4)CC3)o2)cc1 | -1.1 | -4.0
COc1ccc(C=C2Oc3cc(C)c(CN4CCN(C)CC4)c(O)c3C2=O)cc1 | 13.0 | 79.4*
COc1ccc(C2C(C(=O)Nc3ccc(Cl)cc3)=C(C)Nc3ncnn32)cc1Br (centres undefined) | 1.7 | 40.0
CC(=O)Nc1ccc(Nc2nc(-c3ccccc3)cs2)cc1 | -2.1 | 44.0
O=[N+]([O-])c1ccc(Nc2nc(-c3ccccn3)cs2)cc1 | 4.8 | 48.0
O=C1/C(=C/C=C/c2ccco2)CC/C1=C\C=C\c1ccco1 | 0.9 | 84.0*
CC(=O)N1CCc2sc(S(=O)(=O)N3CCN(c4ccccc4Cl)CC3)cc2C1 | -4.8 | 80.7*
CC(=O)N(CCN1CCOCC1)c1nc2c(C)cc(Cl)cc2s1 | -0.7 | 9.9
Cc1ccc(C(=O)Nc2ccc(S(=O)(=O)O)c3cc(S(=O)(=O)O)cc(S(=O)(=O)O)c23)cc1NC(=O)c1cccc(NC(=O)Nc2cccc(C(=O)Nc3cc(C(=O)Nc4ccc(S(=O)(=O)O)c5cc(S(=O)(=O)O)cc(S(=O)(=O)O)c45)ccc3C)c2)c1 | 53.4* | .
COc1ccc(C(=O)O/N=C2\CCCc3c2ccc(OC)c3C)cc1[N+](=O)[O-] | 7.8 | i
O=C(CN(C1CCCCC1)S(=O)(=O)c1ccccc1)N1CCN(c2ccc(F)cc2)CC1 | -5.3 | 60.4*
C=C(C)Cn1c(SCC(=O)O)nnc1-c1ccc(Br)cc1 | -10.1 | -2.7
Cn1c2c(c(=O)n(C)c1=O)C(c1ccc3c(c1)OCO3)C1C(=O)c3ccccc3C1=N2 (centres undefined) | -1.0 | 1.0
O=C(O)CC1Nc2ccccc2NC1=O (centres undefined) | 1.6 | 3.9
Clc1ccc(SCCCn2ccnc2)cc1 | -3.6 | 5.4
O=C1C(=O)N(Cc2ccc(F)cc2)c2ccc([N+](=O)[O-])cc21 | -2.1 | 11.0
Cc1ccc(CNC(=O)c2csc(-c3ccncc3)n2)cc1 | -0.9 | 9.2
N#Cc1ccc(NC(=O)c2cc3nc(-c4cccs4)cc(C(F)(F)F)n3n2)cc1 | 4.3 | 4.0
Cc1nc(Nc2ccccn2)sc1C(=O)N1CCc2ccccc2C1 | 0.7 | 26.3
CCC[C@H]1[C@@H](OC(=O)NCCc2c[nH]c3ccccc23)CC[C@@]23CCCN2C(=O)CCC[C@@H]13 | 0.0 | 65.0*
N#CC1=CN(c2ccccc2Cl)c2ccccc2S1(=O)=O | 2.6 | -7.0
C=CCN1C(=O)C2(Nc3ccccc3C(=O)N2c2ccccc2OC)c2ccccc21 (centres undefined) | -0.3 | 9.0
COCCNc1nc(SCC(=O)c2ccc(O)c(O)c2)nc2ccccc12 | -2.4 | 12.0
COc1ccc(CCCC(=O)Nc2ccc(I)cc2C)cc1 | 93.0* | -3.8
COc1cc(C(O)C[N+](=O)[O-])ccc1OCc1ccccc1 (centres undefined) | -2.8 | 9.3
SMILES | Pf apPOL block | mHTT CaM bind
COc1cc(OC)c2c(c1)C(=O)N(C1CC1)C(=O)C2=O | . | -4.8
C=CC(=O)Nc1ccc(-c2nc3ccc(NC(=O)C=C)cc3[nH]2)cc1 | 5.6 | 1.0
Cc1ccc(-c2nnn(CC(=O)Nc3ccccc3I)n2)cc1 | -6.7 | -3.0
O=C(CN1C(=O)C(c2ccccc2)=NC12CCCC2)Nc1ccc(F)c(F)c1 | -10.2 | 4.9
Cc1ccccc1CNC(=O)C1(C)CCCN(S(=O)(=O)c2ccc(F)cc2)C1 (centres undefined) | -1.2 | -6.0
Cc1cccc(-n2nc3c(c2NC(=O)c2ccco2)CSC3)c1C | -6.6 | 60.0*
CCSc1nnc2c(n1)OC(CC)N(C(=O)CC)c1ccccc1-2 (centres undefined) | 15.4 | -1.0
Cc1ccccc1NC(=O)c1ccc(-c2ccsc2)nc1 | 58.7* | 2.0
Cc1cccc(C2C(C(=O)NC3CC3)c3ccccc3C(=O)N2C2CC2)c1 (centres undefined) | 0.3 | -10.8
O=S(=O)(Nc1ccccn1)c1ccc(N=Cc2c(Cl)cccc2Cl)cc1 | 7.9 | 0.0
Cc1ccc2nc(C(=O)NCCN3CCCCC3)cn2c1 | -2.5 | -3.9
CCOc1ccccc1C=C1Oc2cc(OCC(C)=O)ccc2C1=O | -1.3 | 4.1
Cn1nc(C(=O)NCc2ccc(Cl)cc2)c2c1CCN(C(=O)CC1CCCC1)C2 | 2.7 | 41.4
Cc1cc2c(cc1C)NC(c1ccc([N+](=O)[O-])s1)C1=C(CC(C)(C)CC1=O)N2 (centres undefined) | -4.3 | 32.0
CC(=O)Nc1ccc2c(c1)C1C=CCC1C(C(=O)O)N2 (centres undefined) | -10.1 | 89.4*
Cc1ccc(C2=C/C(=C\c3ccc(Cl)cc3)C(=O)O2)cc1 | 7.6 | -2.0
O=C(Cc1cccs1)N1CCC(c2nc(-c3ccccc3)no2)C1 (centres undefined) | 1.9 | 22.2
CSc1cccc(NC(=O)C(=O)NCCC2=CCCCC2)c1 | -6.3 | -14.1
O=C1S/C(=C\C=C\c2ccccc2)C(=O)N1CNc1ccc(Cl)cc1 | 0.8 | 0.0
COc1ccc(C=Nc2ccc(Nc3ccccc3)cc2)cc1O | -57.1 | 87.0*
COc1ccccc1N(CC(=O)NCc1ccco1)S(C)(=O)=O | -9.3 | 4.0
O=[N+]([O-])c1ccc(N2N=C(c3ccccc3)CC2c2ccccc2O)cc1 (centres undefined) | 2.1 | 99.0*
CC(C)N(C(=O)c1ccccc1F)C(C)C | -5.7 | 81.7*
CCC(=O)N1CCN(c2nc(C)nc(C)c2Cc2ccc(OC)cc2)CC1 | 6.1 | 10.0
O=C(Cc1ccccc1)N1CCc2c(nc3cc(-c4ccccc4Cl)[nH]n3c2=O)C1 | 18.0 | 26.8
SMILES | Pf apPOL block | mHTT CaM bind
COc1ccc(C=Nc2cccc(N=Cc3ccc(OC)c(OC)c3)c2)cc1OC | -3.8 | 74.0*
CCc1nc2c(c(=O)n1CC(=O)Nc1cccc(Cl)c1)CN(Cc1ccccc1)CC2 | 0.5 | 31.2
Cc1ccc(S(=O)(=O)N=C2C=CC(=NS(=O)(=O)c3ccc(C)cc3)C=C2)cc1 | -2.3 | 23.0
O=c1[nH]c2ccc(S(=O)(=O)Nc3ccc(OC(F)(F)F)cc3)cc2s1 | -5.4 | 4.0
Cc1cccc(NC(=O)Nc2cccn3nc(C4CC4)nc23)c1 | 0.9 | 7.3
COc1cccc(/C=C2/N=C(c3ccccc3)OC2=O)c1OC | -2.1 | 3.0
O=S1(=O)N=C(Nc2ccccc2O)c2ccccc21 | -5.4 | 0.0
O=C(c1cc(C2CC2)n(C2CCS(=O)(=O)C2)n1)N1CCN(c2cccc(Cl)c2)CC1 (centres undefined) | -3.3 | 84.3*
O=C1OC(c2ccc(Cl)cc2)=C/C1=C/c1ccc(-c2ccccc2C(=O)O)o1 | -1.3 | 56.0*
Cc1nc2c(ccc3nc(NC(=O)c4ccc(Cl)s4)sc32)s1 | 4.9 | -2.6
COc1ccc(S(=O)(=O)n2nnc3ccccc32)c(C)c1 | 18.7 | -2.0
COc1ccc(NC(=O)c2ccc(-c3cccc(Cl)c3)o2)cc1OC | -5.4 | 26.9
N#C/C(=C\c1ccc(I)o1)c1nc2ccccc2[nH]1 | 2.5 | -2.9
NC1CCCc2c1[nH]c1ccc([N+](=O)[O-])cc21 (centres undefined) | 2.8 | 12.4
Cc1ccc(C)c(NC(=O)c2c(C)sc3c(=O)n(C4CCCCC4)cnc23)c1 | -1.5 | 1.4
Cn1cnnc1C1CCCCN1S(=O)(=O)c1ccc(Cl)s1 (centres undefined) | 8.0 | 4.8
O=C(CN(C1CCCCC1)S(=O)(=O)c1ccccc1)N1CCCCCC1 | 46.4 | 2.3
N#CCSc1nc(-c2ccccc2)c(-c2ccccc2)o1 | 92.3*! | -26.0
S=C(NCCc1ccccc1)N1CCOCC1 | -10.8 | .
